{
  "source": "the supplement of paper PMC12669032",
  "assay_in_all_cases": "growth AUC relative to DMSO control (median of replicates) (fraction); higher = more growth (less inhibition), active = hit call of the paper",
  "settings_in_all_cases": "20 µM; 24 h",
  "key": {"Coprococcus comes": {"tested_on": "Coprococcus comes", "summary_of_the_method": "(§1)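 Starting at OD600 0.05, gut bacterial monocultures in mGAM were grown anaerobically at 37 °C with 20 µM compound (1% DMSO) under pierced gas-permeable seals. OD600 was read every hour for 24 h, and the lowest OD of each curve was set to 0. Area under the growth curve was normalised to the plate median of solvent-only wells, or to row and column medians on the industrial chemical plate, and the median of three biological replicates grown on separate days is given.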"}, "Escherichia coli ED1a": {"tested_on": "Escherichia coli ED1a", "summary_of_the_method": "as §1"}, "Escherichia coli IAI1": {"tested_on": "Escherichia coli IAI1", "summary_of_the_method": "as §1"}, "Eubacterium rectale": {"tested_on": "Eubacterium rectale", "summary_of_the_method": "as §1"}, "[1]": {"tested_on": "Fusobacterium nucleatum subsp. animalis", "summary_of_the_method": "as §1"}, "Lactobacillus gasseri": {"tested_on": "Lactobacillus gasseri", "summary_of_the_method": "as §1"}, "Lactobacillus paracasei": {"tested_on": "Lactobacillus paracasei", "summary_of_the_method": "as §1"}, "Odoribacter splanchnicus": {"tested_on": "Odoribacter splanchnicus", "summary_of_the_method": "as §1"}, "[2]": {"tested_on": "Parabacteroides distasonis", "summary_of_the_method": "as §1"}, "Parabacteroides merdae": {"tested_on": "Parabacteroides merdae", "summary_of_the_method": "as §1"}},
  "note": "Unmarked numbers belong to inactive results.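 Rule for the calls: active = AUC reduced over 20% with Padj below 0.05 in at least 2 of 3 replicates; inactive = otherwise.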",
  "data": [
    {"molecule": "Cl.NC1=NCCN1Cc1ccc(Cl)nc1", "values": [
      {"measurement": "growth AUC", "setting": "Coprococcus comes", "value": 1.13},
      {"measurement": "growth AUC", "setting": "Escherichia coli ED1a", "value": 1.04},
      {"measurement": "growth AUC", "setting": "Escherichia coli IAI1", "value": 1.03},
      {"measurement": "growth AUC", "setting": "Eubacterium rectale", "value": 0.945},
      {"measurement": "growth AUC", "setting": "[1]", "value": 1.06},
      {"measurement": "growth AUC", "setting": "Lactobacillus gasseri", "value": 1.02},
      {"measurement": "growth AUC", "setting": "Lactobacillus paracasei", "value": 1.06},
      {"measurement": "growth AUC", "setting": "Odoribacter splanchnicus", "value": "0.507 (active)"},
      {"measurement": "growth AUC", "setting": "[2]", "value": 1.02},
      {"measurement": "growth AUC", "setting": "Parabacteroides merdae", "value": 1.05}
    ]},
    {"molecule": "CCSC(=O)N(CC)C1CCCCC1", "values": [
      {"measurement": "growth AUC", "setting": "Coprococcus comes", "value": 0.988},
      {"measurement": "growth AUC", "setting": "Escherichia coli ED1a", "value": 0.987},
      {"measurement": "growth AUC", "setting": "Escherichia coli IAI1", "value": 1.03},
      {"measurement": "growth AUC", "setting": "Eubacterium rectale", "value": 1.01},
      {"measurement": "growth AUC", "setting": "[1]", "value": 1.01},
      {"measurement": "growth AUC", "setting": "Lactobacillus gasseri", "value": 1.2},
      {"measurement": "growth AUC", "setting": "Lactobacillus paracasei", "value": 1},
      {"measurement": "growth AUC", "setting": "Odoribacter splanchnicus", "value": 0.975},
      {"measurement": "growth AUC", "setting": "[2]", "value": 1.07},
      {"measurement": "growth AUC", "setting": "Parabacteroides merdae", "value": 1.03}
    ]},
    {"molecule": "CCN(C(=O)n1nnn(-c2ccccc2Cl)c1=O)C1CCCCC1", "values": [
      {"measurement": "growth AUC", "setting": "Coprococcus comes", "value": 0.942},
      {"measurement": "growth AUC", "setting": "Escherichia coli ED1a", "value": 0.969},
      {"measurement": "growth AUC", "setting": "Escherichia coli IAI1", "value": 0.989},
      {"measurement": "growth AUC", "setting": "Eubacterium rectale", "value": 0.956},
      {"measurement": "growth AUC", "setting": "[1]", "value": 1.01},
      {"measurement": "growth AUC", "setting": "Lactobacillus gasseri", "value": 1.01},
      {"measurement": "growth AUC", "setting": "Lactobacillus paracasei", "value": 0.827},
      {"measurement": "growth AUC", "setting": "Odoribacter splanchnicus", "value": 0.97},
      {"measurement": "growth AUC", "setting": "[2]", "value": "0.682 (active)"},
      {"measurement": "growth AUC", "setting": "Parabacteroides merdae", "value": "0.411 (active)"}
    ]},
    {"molecule": "CCOP(=S)(OCC)Oc1ccc(Cl)cc1Cl", "values": [
      {"measurement": "growth AUC", "setting": "Coprococcus comes", "value": 1.03},
      {"measurement": "growth AUC", "setting": "Escherichia coli ED1a", "value": 1.01},
      {"measurement": "growth AUC", "setting": "Escherichia coli IAI1", "value": 1.02},
      {"measurement": "growth AUC", "setting": "Eubacterium rectale", "value": 0.953},
      {"measurement": "growth AUC", "setting": "[1]", "value": 1.03},
      {"measurement": "growth AUC", "setting": "Lactobacillus gasseri", "value": 1},
      {"measurement": "growth AUC", "setting": "Lactobacillus paracasei", "value": 1.07},
      {"measurement": "growth AUC", "setting": "Odoribacter splanchnicus", "value": 1.02},
      {"measurement": "growth AUC", "setting": "[2]", "value": 1.05},
      {"measurement": "growth AUC", "setting": "Parabacteroides merdae", "value": 0.997}
    ]},
    {"molecule": "C[C@H]1[C@H](c2ccc(Cl)cc2)SC(=O)N1C(=O)NC1CCCCC1", "values": [
      {"measurement": "growth AUC", "setting": "Coprococcus comes", "value": 1.03},
      {"measurement": "growth AUC", "setting": "Escherichia coli ED1a", "value": 1},
      {"measurement": "growth AUC", "setting": "Escherichia coli IAI1", "value": 0.996},
      {"measurement": "growth AUC", "setting": "Eubacterium rectale", "value": 1.05},
      {"measurement": "growth AUC", "setting": "[1]", "value": 1.07},
      {"measurement": "growth AUC", "setting": "Lactobacillus gasseri", "value": 0.791},
      {"measurement": "growth AUC", "setting": "Lactobacillus paracasei", "value": 1.03},
      {"measurement": "growth AUC", "setting": "Odoribacter splanchnicus", "value": 0.832},
      {"measurement": "growth AUC", "setting": "[2]", "value": 0.725},
      {"measurement": "growth AUC", "setting": "Parabacteroides merdae", "value": 0.947}
    ]},
    {"molecule": "O=P(Oc1ccccc1)(Oc1ccccc1)Oc1ccccc1", "values": [
      {"measurement": "growth AUC", "setting": "Coprococcus comes", "value": 0.937},
      {"measurement": "growth AUC", "setting": "Escherichia coli ED1a", "value": 1},
      {"measurement": "growth AUC", "setting": "Escherichia coli IAI1", "value": 0.993},
      {"measurement": "growth AUC", "setting": "Eubacterium rectale", "value": 0.977},
      {"measurement": "growth AUC", "setting": "[1]", "value": 0.828},
      {"measurement": "growth AUC", "setting": "Lactobacillus gasseri", "value": 0.943},
      {"measurement": "growth AUC", "setting": "Lactobacillus paracasei", "value": 0.958},
      {"measurement": "growth AUC", "setting": "Odoribacter splanchnicus", "value": 1.01},
      {"measurement": "growth AUC", "setting": "[2]", "value": "0.594 (active)"},
      {"measurement": "growth AUC", "setting": "Parabacteroides merdae", "value": 0.842}
    ]},
    {"molecule": "COc1cccc(C(=O)NN(C(=O)c2cc(C)cc(C)c2)C(C)(C)C)c1C", "values": [
      {"measurement": "growth AUC", "setting": "Coprococcus comes", "value": 1.01},
      {"measurement": "growth AUC", "setting": "Escherichia coli ED1a", "value": 0.974},
      {"measurement": "growth AUC", "setting": "Escherichia coli IAI1", "value": 0.97},
      {"measurement": "growth AUC", "setting": "Eubacterium rectale", "value": 1.07},
      {"measurement": "growth AUC", "setting": "[1]", "value": 0.884},
      {"measurement": "growth AUC", "setting": "Lactobacillus gasseri", "value": 0.818},
      {"measurement": "growth AUC", "setting": "Lactobacillus paracasei", "value": 0.947},
      {"measurement": "growth AUC", "setting": "Odoribacter splanchnicus", "value": 0.966},
      {"measurement": "growth AUC", "setting": "[2]", "value": 0.86},
      {"measurement": "growth AUC", "setting": "Parabacteroides merdae", "value": 0.908}
    ]},
    {"molecule": "Cc1nnc(-c2ccccc2)c(=O)n1N", "values": [
      {"measurement": "growth AUC", "setting": "Coprococcus comes", "value": 1},
      {"measurement": "growth AUC", "setting": "Escherichia coli ED1a", "value": 1},
      {"measurement": "growth AUC", "setting": "Escherichia coli IAI1", "value": 0.995},
      {"measurement": "growth AUC", "setting": "Eubacterium rectale", "value": 0.993},
      {"measurement": "growth AUC", "setting": "[1]", "value": 0.998},
      {"measurement": "growth AUC", "setting": "Lactobacillus gasseri", "value": 0.931},
      {"measurement": "growth AUC", "setting": "Lactobacillus paracasei", "value": 0.972},
      {"measurement": "growth AUC", "setting": "Odoribacter splanchnicus", "value": 1.06},
      {"measurement": "growth AUC", "setting": "[2]", "value": 1},
      {"measurement": "growth AUC", "setting": "Parabacteroides merdae", "value": 1.02}
    ]},
    {"molecule": "CCCCOC(=O)c1ccccc1C(=O)OCCCC", "values": [
      {"measurement": "growth AUC", "setting": "Coprococcus comes", "value": 1},
      {"measurement": "growth AUC", "setting": "Escherichia coli ED1a", "value": 1},
      {"measurement": "growth AUC", "setting": "Escherichia coli IAI1", "value": 0.962},
      {"measurement": "growth AUC", "setting": "Eubacterium rectale", "value": 1.07},
      {"measurement": "growth AUC", "setting": "[1]", "value": 1.06},
      {"measurement": "growth AUC", "setting": "Lactobacillus gasseri", "value": 0.911},
      {"measurement": "growth AUC", "setting": "Lactobacillus paracasei", "value": 0.986},
      {"measurement": "growth AUC", "setting": "Odoribacter splanchnicus", "value": 1.07},
      {"measurement": "growth AUC", "setting": "[2]", "value": "0.759 (active)"},
      {"measurement": "growth AUC", "setting": "Parabacteroides merdae", "value": 0.964}
    ]},
    {"molecule": "CCCCOC(=O)[C@@H](C)Oc1ccc(Oc2ccc(C#N)cc2F)cc1", "values": [
      {"measurement": "growth AUC", "setting": "Coprococcus comes", "value": 1.01},
      {"measurement": "growth AUC", "setting": "Escherichia coli ED1a", "value": 1},
      {"measurement": "growth AUC", "setting": "Escherichia coli IAI1", "value": 0.966},
      {"measurement": "growth AUC", "setting": "Eubacterium rectale", "value": 1.11},
      {"measurement": "growth AUC", "setting": "[1]", "value": 1.01},
      {"measurement": "growth AUC", "setting": "Lactobacillus gasseri", "value": 0.87},
      {"measurement": "growth AUC", "setting": "Lactobacillus paracasei", "value": 0.939},
      {"measurement": "growth AUC", "setting": "Odoribacter splanchnicus", "value": 1},
      {"measurement": "growth AUC", "setting": "[2]", "value": "0.704 (active)"},
      {"measurement": "growth AUC", "setting": "Parabacteroides merdae", "value": 0.971}
    ]}
  ]
}
